Experiment [1] is described as follows: Cell Viability - MRC5 (AID 434; calls by dose curve;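 further: potency means the concentration at half of the fitted maximal effect; potency reflects cytotoxicity seen as loss of intracellular ATP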). To be noted: MRC5 lung fibroblast viability, qHTS. The essentials: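 MRC5 normal human lung fibroblasts (1500/well) were treated with compounds for 40 hr at 37 °C in complete medium, and viable cells were measured as intracellular ATP by CellTiter-Glo luminescence. AC50 came from Hill fits, normalized to DMSO and 100 uM tamoxifen.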

The nature of experiment [2]: Cell Viability - N2a (AID 540).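 Further: cells exposed to compound for 40 h at 37 °C; plate controls were DMSO alone for no effect and tamoxifen control for full effect; nearly all actives have a fitted effect of over 45% in size.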 As to conditions: N2a mouse neuroblastoma cell viability; at 92.2 µM (top of the series). In a few lines: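 Luminescent ATP signal (CellTiter-Glo, 20 min at room temperature) served as the viability read-out after N2a cells were treated with compounds for 40 hours at 37 °C. Concentration-response data were fitted to the Hill equation for AC50.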

A short description of experiment [3]: Cell Viability - H-4-II-E (AID 543). Further: on the % scale 0 is the no-effect control and ±100 the full control effect; nearly all actives have a fitted effect of over 35% in size. To be noted: H-4-II-E rat hepatoma viability; series mostly up to 92.2 µM. In a few lines:
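Luminescent ATP signal (CellTiter-Glo) served as the viability read-out, with cytotoxicity seen as a concentration-dependent ATP drop. Cells were treated for 40 hours in complete medium. AC50 values derive from Hill-equation modelling.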

Experiment [4] can be described thus: Cellular Toxicity (caspase-3) Jurkat (AID 655).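 Further: cells exposed to compound for 16 h at 37 °C before reading.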 As to conditions: Jurkat caspase-3 activation, luminescence, DMSO = 0%, tamoxifen = 100%; at 92.2 µM (top of the series). The essentials:
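5000 Jurkat cells/well; compound 16 hr, 37 °C; Caspase-Glo 3/7 added, 20 min RT; luminescence read. Norm: DMSO = 0%, tamoxifen 100 uM = 100%. AC50, Hill model.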

Experiment [5] in a line: Cell Viability - LYMP1-002 - Assay at 16 hr (AID 948). Further: potency means the concentration at half of the fitted maximal effect.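 On activity change, negative = cytotoxicity: 0% = DMSO alone and full effect = 92 µM tetraoctylammonium bromide.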 As to conditions: LYMP1-002 lymphoblastoid cell viability; series mostly up to 92.2 µM. In a few lines:
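Seed 2500 LYMP1-002 cells per well in complete medium and hold 5 hr at 37 C. Add compound across a concentration series and incubate 16 hr at 37 C. Add CellTiter-Glo, wait 30 min at room temperature, read luminescence.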

Experiment [6] can be described thus: MultiTox-Fluor Cytotoxicity Assay - LYMP1-002 - Dead Cells (AID 960). Further: nearly all actives have a fitted effect of over 60% in size. Further: potency means the concentration at half of the fitted maximal effect. To be noted: LYMP1-002 lymphoblastoid cells, dead-cell protease fluorescence; series mostly up to 46.1 µM. The essentials: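 LYMP1-002 cells 2500/well; 5 hr 37 C pre-incubation; compound 16 hr 37 C; MultiTox-Fluor reagent 60 min RT; dead-cell fluor Ex/Em 485/520. Norm. to DMSO (0%) vs 15 uM tetraoctylammonium bromide (100%); Hill AC50.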

Experiment [7] can be described thus: MultiTox-Fluor Cytotoxicity Assay - LYMP1-003 - Dead Cells (AID 961). Further: nearly all actives have a fitted effect of over 70% in size. Further: potency means the concentration at half of the fitted maximal effect. To be noted: LYMP1-003 lymphoblastoid cells, dead-cell protease fluorescence; series mostly up to 92.2 µM. In a few lines:
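LYMP1-003 lymphoblastoid, 2500 cells/well, 5 hr settle then 16 hr cpd at 37 C; MultiTox-Fluor reagent 60 min RT; Ex/Em 485/520 dead-cell signal; norm. DMSO = 0%, 15 uM tetraoctylammonium bromide = 100%; Hill AC50.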

Experiment [8] is described as follows: MultiTox-Fluor Cytotoxicity Assay - LYMP1-003 - Live Cells (AID 962).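 Further: cells exposed to compound for 16 hours at 37 °C.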 Further: potency means the concentration at half of the fitted maximal effect. To be noted: LYMP1-003 lymphoblastoid cells, MultiTox-Fluor live-cell protease fluorescence; series mostly up to 92.2 µM. The essentials: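 qHTS, 1536-well; 2500 cells/well LYMP1-003; 5 hr 37 C settle; cpd 16 hr 37 C; MultiTox-Fluor reagent 60 min RT; live-cell protease fluor. 405/510; Hill-fit AC50; tetraoctylammonium bromide pos. ctrl.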

Experiment [9] in a line: Cell Viability - LYMP1-003 - Assay at 24 hr (AID 963). Further: potency means the concentration at half of the fitted maximal effect. To be noted: LYMP1-003 lymphoblastoid cell viability; series mostly up to 92.2 µM. The essentials: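 Cells seeded at 2500/well, 5 hr at 37 C; compounds added; 24 hr at 37 C; CellTiter-Glo added, 30 min room temperature; luminescence read. Decrease in ATP taken as cytotoxicity, AC50 from Hill modelling.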
Experiment [10] in a line: Cell Viability - LYMP2-003 (AID 965).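 Further: cells exposed to compounds for 24 h before reading; nearly all actives have a fitted effect of over 50% in size.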 Further: potency means the concentration at half of the fitted maximal effect.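 On activity change, negative = cytotoxicity: 0% = DMSO only and full effect = 92 µM tetraoctylammonium bromide.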 To be noted: LYMP2-003 lymphoblastoid cell viability; series mostly up to 92.2 µM. In a few lines: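 Seed 2500 lymphoblastoid cells/well; incubate 5 hr, 37 C; add compounds; incubate 24 hr, 37 C; add CellTiter-Glo, 30 min RT; read luminescence. AC50 from Hill fit.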
For experiment [11], the target named is Glucocorticoid receptor (Homo sapiens) (UniProt P04150). The experiment can be described thus: qHTS assay for small molecule agonists of glucocorticoid receptor signaling (AID 588532; active means well fitted curve in the direction sought with a large enough effect in the signal ratio, with a control signal flat; the % refers to the signal ratio;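 further: 100% = dexamethasone at 0.1 µM and 0% = DMSO only wells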). To be noted: HeLa MMTV-bla, beta-lactamase ratio, agonist, 18 h; stronger effect = higher value; percent of dexamethasone control, DMSO zero. The essentials: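 MMTV-bla HeLa, beta-lactamase reporter; medium with 1% charcoal/dextran-stripped FBS; cpds up to 92 uM, 18 h, 37 C; CCF4 readout 460/530 nm; Hill fit → EC50, efficacy vs 0.1 uM dexamethasone = 100%.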

Experiment [12] has as its target Thyroid hormone receptor beta (Homo sapiens) (UniProt P10828). Description: qHTS assay for small molecule agonists of thyroid hormone receptor beta signaling (AID 588545; calls by dose curve;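 further: 0% = DMSO only and 100% = 10 nM T3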). To be noted: TR-UAS-bla GripTite HEK 293, beta-lactamase ratio, agonist mode, 18 h, percent of T3 response, DMSO as zero; series mostly up to 76.7 µM. In a few lines:
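TR-UAS-bla-GripTite HEK 293 cells in medium with 2% charcoal/dextran FBS, 0.1 mM NEAA and 1 mM sodium pyruvate were treated with titrated compounds for 18 hrs at 37 C. Beta-lactamase reporter was read with CCF4 dye (ex 405, em 460/530 nm); EC50 from Hill fits.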

Experiment [13] can be described thus: qHTS assay for small molecule antagonists of retinoid X receptor alpha signaling (AID 588546; active means well fitted inhibition curve with a large enough effect in the signal ratio, with a control signal flat, not every such curve was filed as active; the % refers to the signal ratio;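 further: cells stimulated with 9-cis-retinoic acid as agonist; on the % scale 0 is the no-effect control and ±100 the full control effect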). To be noted: HEK293T RXRa-UAS-bla, beta-lactamase ratio, antagonist mode; measured here: W530 green channel, cytotoxicity proxy. In a few lines:
(§1)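 Beta-lactamase reporter inhibition, read as CCF4 fluorescence ratio (ex 405, em 460/530 nm) after 2 h at RT. HEK293T UAS-bla cells, 2500/well, were stimulated with 9-cis-RA at 500 or 100 nM final alongside test compound for 18 h at 37 C.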

Experiment [14] addresses Retinoic acid receptor RXR-alpha (Homo sapiens) (UniProt P19793). The experiment is described as above. As to conditions: HEK293T RXRa-UAS-bla, beta-lactamase ratio, antagonist mode. The essentials:
as §1

In experiment [15] the target is Thyroid hormone receptor beta (Homo sapiens) (UniProt P10828). The experiment can be described thus: qHTS assay for small molecule antagonists of thyroid hormone receptor beta signaling (AID 588547; active means well fitted inhibition curve with a large enough effect in the signal ratio, with a control signal flat, not every such curve was filed as active; the % refers to the signal ratio;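 further: cells stimulated with 0.4 nM T3 agonist during compound exposure; on the % scale 0 is the no-effect control and ±100 the full control effect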). To be noted: TR-UAS-bla HEK293, beta-lactamase ratio, antagonist mode, 18 h. The essentials:
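TR-UAS-bla GripTite HEK293 cells in 2% charcoal/dextran FBS medium were preincubated 4 h at 37 C, given compound (0.59 nM to 92 uM) plus 0.4 nM T3 (final) for 18 h, then CCF4 for 2 h at RT; Hill fit gave IC50.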

Experiment [16] can be described thus: qHTS assay for small molecule agonists of the antioxidant response element (ARE) signaling pathway (AID 651741; active means well fitted activation curve with a large enough effect in the signal ratio; the % refers to the signal ratio; further: potency means the concentration at half of the fitted maximal effect). To be noted: HepG2 ARE-bla reporter, beta-lactamase FRET ratio, 16 h; series mostly up to 96 µM. In a few lines: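 Compounds in DMSO are pinned onto HepG2 ARE-bla cells (2,000/well) that were preincubated 5 h; plates stay 16 h at 37 C, then beta-lactamase activity is detected with LiveBLAzer B/G substrate by fluorescence.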

Experiment [17] in a line: qHTS assay for small molecule disruptors of the mitochondrial membrane potential - 5 hr assay (AID 651755; calls by dose curve; further: on the % scale 0 is the no-effect control and ±100 the full control effect; nearly all actives have a fitted effect of over 40% in size). To be noted: JC-1-type ratio dye; series mostly up to 92.2 µM. The essentials: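 HepG2 cells, attached overnight at 37C, were exposed to compound or DMSO for 5 hr at 37C, 5% CO2. Mito-MPS dye was then added for 30 min, and fluorescence read at 490/535 nm (monomers) and 540/590 nm (aggregates).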

The nature of experiment [18]: qHTS assay for environmental chemicals that activate the Aryl hydrocarbon Receptor (AhR) signaling pathway (AID 651777). Further: nearly all actives have a fitted effect of over 15% in size. Further: potency means the concentration at half of the fitted maximal effect. On activation: % of control where 0% means no effect. As to conditions: 1A2-DRE human hepatoma cells, luciferase, 24 h; activation: stronger effect = higher value. The essentials:
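Stable CYP1A2 promoter/DRE-luciferase human hepatoma line treated 24 hr; One-Glo luminescence, 30 min RT.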

Experiment [19] addresses Peroxisome proliferator-activated receptor alpha (Homo sapiens) (UniProt Q07869). The experiment can be described thus: qHTS assay for small molecule agonists of the peroxisome proliferator-activated receptor alpha (PPARalpha) signaling pathway (AID 651778). Further: % of control where 0% means no effect. As to conditions: PathHunter PPARalpha complementation, chemiluminescence, 6 h; stronger effect = higher value. The essentials: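 Cells plated at 2,000/well and held overnight at 37 C, 5% CO2, then compound added by pin tool for 6 hr; after PathHunter detection reagent and 60 min at room temperature, chemiluminescence from enzyme complementation was read.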

A short description of experiment [20]: qHTS assay for small molecule agonists of the antioxidant response element (ARE) signaling pathway measured by Nrf2-dependant transcriptional activity (AID 720636; active means well fitted curve in the direction sought with a large enough effect in the repeat runs; an effect the other way counts as inactive or inconclusive;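 further: HepG2 cells with an ARE-driven luciferase reporter; % of control where 0% means no effect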). To be noted: ARE-luc HepG2, Nrf2 luciferase reporter, 16 h; series mostly up to 92.4 µM. The essentials: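 Reporter gene assay, HepG2 ARE-luc: 16 hr compound, 37 C, 5% CO2; read-out luciferase luminescence.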

Values joined by “and” are separate entries in the source; they are usually repeats but may differ in a detail not shown here. Equal values may be shown once. Results filed as inconclusive are left out. A structure can be active in one record and inactive in another. Active and inactive are the calls of the source. Unless noted, the call rests on the fitted dose curve; in most records, active means well fitted curve in the direction sought with a large enough effect; inconclusive means small, poorly fitted or top-dose-only effect, or another doubt; inactive means no such curve, though single readings can be large; an effect the other way counts as inactive or inconclusive.

Sequence of Peroxisome proliferator-activated receptor alpha (Homo sapiens) (Q07869 whole entry, looked up): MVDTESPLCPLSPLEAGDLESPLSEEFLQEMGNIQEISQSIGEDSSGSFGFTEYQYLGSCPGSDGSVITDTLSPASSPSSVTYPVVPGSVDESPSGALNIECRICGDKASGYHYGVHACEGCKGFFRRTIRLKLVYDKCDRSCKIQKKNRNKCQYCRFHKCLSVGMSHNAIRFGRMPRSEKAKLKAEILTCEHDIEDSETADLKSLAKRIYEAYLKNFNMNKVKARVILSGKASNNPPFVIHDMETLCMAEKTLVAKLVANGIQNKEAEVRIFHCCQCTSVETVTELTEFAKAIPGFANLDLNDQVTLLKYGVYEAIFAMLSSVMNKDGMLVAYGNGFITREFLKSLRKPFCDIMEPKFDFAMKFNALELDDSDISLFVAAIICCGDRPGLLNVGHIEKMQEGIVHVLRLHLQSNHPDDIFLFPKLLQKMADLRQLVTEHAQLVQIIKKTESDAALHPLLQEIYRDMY
Sequence of Thyroid hormone receptor beta (Homo sapiens) (P10828 whole entry, looked up): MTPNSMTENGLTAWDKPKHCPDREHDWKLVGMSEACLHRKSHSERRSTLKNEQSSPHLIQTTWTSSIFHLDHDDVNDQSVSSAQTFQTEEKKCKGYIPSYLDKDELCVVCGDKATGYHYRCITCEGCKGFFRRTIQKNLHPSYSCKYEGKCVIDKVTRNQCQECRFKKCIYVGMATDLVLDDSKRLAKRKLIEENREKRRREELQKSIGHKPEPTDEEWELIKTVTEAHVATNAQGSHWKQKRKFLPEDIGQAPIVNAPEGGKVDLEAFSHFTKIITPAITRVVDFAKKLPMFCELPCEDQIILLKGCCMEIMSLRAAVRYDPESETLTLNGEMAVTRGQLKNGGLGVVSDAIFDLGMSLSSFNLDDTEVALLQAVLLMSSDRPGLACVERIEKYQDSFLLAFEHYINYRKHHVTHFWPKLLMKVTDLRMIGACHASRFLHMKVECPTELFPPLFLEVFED
Sequence of Retinoic acid receptor RXR-alpha (Homo sapiens) (P19793 whole entry, looked up): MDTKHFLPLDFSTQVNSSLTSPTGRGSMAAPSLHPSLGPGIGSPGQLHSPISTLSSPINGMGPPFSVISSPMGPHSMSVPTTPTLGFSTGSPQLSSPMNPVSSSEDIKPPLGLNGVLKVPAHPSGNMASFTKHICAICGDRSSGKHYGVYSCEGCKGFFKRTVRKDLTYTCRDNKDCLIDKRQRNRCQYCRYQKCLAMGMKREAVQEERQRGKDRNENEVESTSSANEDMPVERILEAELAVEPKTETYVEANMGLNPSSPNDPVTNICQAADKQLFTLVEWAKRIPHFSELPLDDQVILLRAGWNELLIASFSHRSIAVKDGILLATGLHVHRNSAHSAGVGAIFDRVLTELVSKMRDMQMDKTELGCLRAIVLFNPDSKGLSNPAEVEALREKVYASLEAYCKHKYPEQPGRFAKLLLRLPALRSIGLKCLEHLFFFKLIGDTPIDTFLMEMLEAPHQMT
Sequence of Glucocorticoid receptor (Homo sapiens) (P04150 whole entry, looked up): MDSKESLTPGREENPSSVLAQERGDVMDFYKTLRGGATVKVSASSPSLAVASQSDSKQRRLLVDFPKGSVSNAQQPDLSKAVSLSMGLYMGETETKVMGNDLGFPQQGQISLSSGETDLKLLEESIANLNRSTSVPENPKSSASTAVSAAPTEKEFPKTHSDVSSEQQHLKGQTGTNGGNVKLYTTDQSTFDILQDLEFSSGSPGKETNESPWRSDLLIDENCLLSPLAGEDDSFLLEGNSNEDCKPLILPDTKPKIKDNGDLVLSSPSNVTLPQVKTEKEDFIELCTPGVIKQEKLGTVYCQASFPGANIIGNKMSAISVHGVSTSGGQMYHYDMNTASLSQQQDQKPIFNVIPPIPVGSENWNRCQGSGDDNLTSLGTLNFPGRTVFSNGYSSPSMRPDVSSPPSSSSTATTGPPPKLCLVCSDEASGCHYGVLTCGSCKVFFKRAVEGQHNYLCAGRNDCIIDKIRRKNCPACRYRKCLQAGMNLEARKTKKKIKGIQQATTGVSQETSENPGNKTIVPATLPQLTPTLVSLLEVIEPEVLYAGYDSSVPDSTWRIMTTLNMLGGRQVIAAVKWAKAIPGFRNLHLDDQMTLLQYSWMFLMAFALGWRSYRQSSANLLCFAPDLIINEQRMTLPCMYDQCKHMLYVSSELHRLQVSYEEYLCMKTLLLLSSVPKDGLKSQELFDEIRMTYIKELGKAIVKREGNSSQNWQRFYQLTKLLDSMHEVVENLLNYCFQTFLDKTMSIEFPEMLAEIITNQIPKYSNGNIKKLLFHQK

Regarding `CNC(=O)O/N=C/C(C)(C)SC`, the Potency in experiment [1] was > 92 µM (inactive); in experiment [16], 27.3 µM (active); in experiment [18], 39.8 µM (active). For the same compound, the activity change, negative = cytotoxicity in experiment [2] was -2.66% (inactive). Also, the Potency result in experiment [3], in [5], in experiment [6], in experiment [7], in [8] and in [9] was “inactive” in each case. The Potency entry in [10] and in experiment [17] was “inactive” each time. For the same compound, the caspase-3 activation in experiment [4] was -0.602% (inactive). In addition, the activation in [11] is -4.75% (inactive) and -0.357% (inactive) and -10.4% (inactive); in experiment [18] it was -0.995% (inactive) and 0.0962% (inactive). The outcome in experiment [12] and in experiment [20] was inactive. Besides, the max response is -9.38% and -5.02% and 4.99% in experiment [13]; -10.4% (inactive) and 16.3% (inactive) and -14.6% (inactive) in [14]; 4.62% (inactive) and -1.35% (inactive) and -3.37% (inactive) in [19]. Besides, in [15], the activity change % (negative = inhibition) is -3.92% (inactive) and 16.1% (inactive) and 0.362% (inactive).

`CCOCN(C(=O)CCl)c1c(C)cccc1CC`: the activity change, negative = cytotoxicity in experiment [2] was 4.55% (inactive). Moreover, the Potency result in experiment [5], in [8], in experiment [9] and in experiment [17] was “inactive” throughout. Besides, the Potency in experiment [10] is 50.1 µM (active); in experiment [16], 7.5 µM (active) and 7.7 µM (active). In addition, the activation in [11] was 5.28% (inactive) and 1.08% (inactive); in experiment [18], -0.995% (inactive) and 0.961% (inactive). The result in experiment [12] was inactive. The max response in experiment [19] was -0.344% (inactive) and -1.51% (inactive).

Regarding `O=C(O)COc1ccc(Cl)cc1Cl`, the values for the Potency in experiment [1] and in experiment [16] were > 92 µM (inactive) and 48.6 µM (active), respectively. Further, in experiment [2], the activity change, negative = cytotoxicity is 9.64% (inactive) and 3.72% (inactive). Besides, the Potency result in experiment [3], in experiment [5], in experiment [6], in experiment [7], in [8] and in experiment [9] was “inactive” throughout. Moreover, the Potency entry in experiment [10] and in experiment [17] was “inactive” throughout. Besides, the caspase-3 activation in experiment [4] is -0.262% (inactive) and -0.585% (inactive). The activation in [11] is -2.35% (inactive) [middle of 4 runs]. Moreover, the max response was -3.05% (inactive) [middle of 4 runs] in experiment [14] and 0.368% (inactive) [middle of 4 runs] in [19]. The compound was called inactive in [20].

Regarding `ClC1=C(Cl)C2(Cl)C3C4CC(C5OC45)C3C1(Cl)C2(Cl)Cl` (stereo not given), the Potency in experiment [1] is > 92 µM (inactive); in experiment [5], 12.6 µM (active); in experiment [6], 20 µM (active); in [7] it was 10 µM (active); in [8] it was 12.6 µM (active); in [9] it was 25.1 µM (active). In addition, the results for the Potency in experiment [10] and in [16] were 25.1 µM (active) and 42.2 µM (active), respectively. Also, the Potency entry in experiment [3] and in [17] was “inactive” throughout. Also, the caspase-3 activation in experiment [4] is 28.4% (inactive). The activation was -5.87% (inactive) in [11] and -0.344% (inactive) in experiment [18]. In addition, the result in [12] and in experiment [20] was inactive. In [15], the activity change % (negative = inhibition) is -28.8% (inactive). Besides, the max response in experiment [19] was 9.76% (inactive).

These data come from PubChem BioAssay (NCATS).
